Source: PubChem
HTT aggregate: mutant huntingtin aggregation inhibition; PC12 HttQ103-GFP aggregates, Acumen cytometry, 40 h; Potency, µM (highest dose often 46.1 µM), actives largely listed as inhibitors; 220,000 compounds, 1.1% hits; AID 1688; note: nearly all actives have a fitted effect of over 60% in size
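Aggregates are detected as GFP objects 1–25 µm with signal 6 STDEV over background in lysates of induced PC12 cells. These carry Huntingtin exon 1 with 103 glutamines fused to GFP under an ecdysone promoter; compounds titrated.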
HPGD inh: blocks human HPGD enzyme activity; purified HPGD, NADH fluorescence kinetic, PGE2 substrate; Potency, µM, hits mostly inhibitors; 150,000 compounds, 4.3% hits; AID 894; active = well fitted inhibition curve with a large enough effect, not every such curve was filed as active; inconclusive = small, poorly fitted or top-dose-only effect, or another doubt; inactive = no such curve, though single readings can be large or run the other way
Target sequence (P15428 whole entry, looked up): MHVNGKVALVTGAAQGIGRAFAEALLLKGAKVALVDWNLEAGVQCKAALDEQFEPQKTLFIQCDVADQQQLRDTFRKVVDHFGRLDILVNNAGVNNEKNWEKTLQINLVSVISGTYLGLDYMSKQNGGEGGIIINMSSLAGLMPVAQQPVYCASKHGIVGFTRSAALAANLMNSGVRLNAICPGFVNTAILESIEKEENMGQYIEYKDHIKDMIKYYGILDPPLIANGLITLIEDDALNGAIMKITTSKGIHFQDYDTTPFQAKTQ
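NADH formation kinetics: reaction with 30 uM PGE2 and 1 mM NAD+ (final), 20 nM enzyme, Tris-HCl pH 8 with Tween 20, after 15 min compound preincubation at room temperature. Fluorescence change, last versus first of five reads.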
HTT ATP protect: Huntington cell model cytoprotection by ATP luminescence | PC12 HTT-Q103 induced, cytoprotection, ATP luminescence, 40 h | Potency, µM (series often up to 56.4 µM), most hits filed as activators | 230,000 compounds, 0.14% hits; note: nearly all actives have a fitted effect of over 45% in size
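Stable PC12 Q103-GFP cells in serum-supplemented, phenol red-free DMEM; induction by tebufenozide at 100 nM final; compound dose series; cell viability quantified luminescently from ATP.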
ALDH1A1 block: ALDH1A1 (human) enzyme inhibition; P00352; Purified ALDH1A1, NADH fluorescence, propionaldehyde substrate; Potency, µM (doses to about 75.3 µM), usual class: inhibitors; 220,000 compounds, 7.3% hits; active = well fitted inhibition curve with a large enough effect, not every such curve was filed as active; inconclusive = small, poorly fitted or top-dose-only effect, or another doubt; inactive = no such curve, though single readings can be large or run the other way
Target sequence (P00352 whole entry, looked up): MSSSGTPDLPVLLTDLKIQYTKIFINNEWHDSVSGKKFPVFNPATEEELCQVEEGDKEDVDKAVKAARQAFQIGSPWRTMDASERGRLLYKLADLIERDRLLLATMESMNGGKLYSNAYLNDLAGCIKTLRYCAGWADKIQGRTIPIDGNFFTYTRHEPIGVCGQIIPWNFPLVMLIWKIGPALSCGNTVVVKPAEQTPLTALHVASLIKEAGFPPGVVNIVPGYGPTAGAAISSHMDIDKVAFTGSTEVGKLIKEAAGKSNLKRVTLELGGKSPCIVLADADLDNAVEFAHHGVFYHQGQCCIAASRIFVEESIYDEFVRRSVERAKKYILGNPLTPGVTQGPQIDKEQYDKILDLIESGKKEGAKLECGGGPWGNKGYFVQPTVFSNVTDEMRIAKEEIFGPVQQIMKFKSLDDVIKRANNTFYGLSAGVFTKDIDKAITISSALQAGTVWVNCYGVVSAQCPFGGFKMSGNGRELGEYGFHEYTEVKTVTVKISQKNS
Luc counter: blocks Kinase-Glo luciferase, a counter-screen artifact; Q27757; Kinase-Glo luciferase, ATP luminescence, 8 min; Potency, µM (top dose mostly 38.3 µM), hits mostly inhibitors; 200,000 compounds, 0.28% hits; AID 1379; note: nearly all actives have a fitted effect of over 60% in size
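Recombinant Kinase-Glo luciferase, 10 uM ATP (linear range), luciferin; imidazole pH 7.2 / KCl / MgCl2 / Tween / BSA buffer; 8 min RT; luminescence.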
LMNA splice mod: changes lamin A minigene splicing in HeLa cells; Potency, µM (highest dose often 46.1 µM), most hits filed as inhibitors; 200,000 compounds, 0.01% hits; AID 1487; HeLa LMNA splicing GFP/RFP minigene ratio, 48 h; active = well fitted inhibition curve with a large enough effect in the signal ratio, with a control signal flat, not every such curve was filed as active; inconclusive = small, poorly fitted or top-dose-only effect, or effect the other way, or a change in a side signal; the % refers to the signal ratio
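S3 HeLa cells stably expressing lamin A-EGFP splicing minigene plus DsRed2, 600 cells/well, 48 h compound exposure at 37C. Laser-scanning cytometry; analysed as GFP (500-530 nm)/RFP (575-640 nm) total intensity ratio; 0.5% DMSO vehicle.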
Of the large screens only hits and unclear results are named; the others gave an inactive call; ! = a repeat was not active. Rows were chosen to be rich in hits. Some 9% of all compounds tested hit in one or more screens of this group. Unless noted, calls come from the whole dose curve; as a rule, active = well fitted curve in the direction sought with a large enough effect; inconclusive = small, poorly fitted or top-dose-only effect, or another doubt; inactive = no such curve, though single readings can be large; an effect the other way counts as inactive or inconclusive.

COc1cccc(NC(=S)/C(=C(\[O-])c2ccc(C)c([N+](=O)[O-])c2)[n+]2ccccc2)c1	ALDH1A1 block inconclusive
CCOC(=O)c1c(-c2ccccc2)csc1NC(=O)CSc1nnnn1C	HTT aggregate inconclusive, HPGD inh 32µM, LMNA splice mod inconclusive
CCCCCCC[C@H](N)[C@H](O)C(=O)N(C)[C@@H](CCS(C)=O)C(=O)N[C@@H](Cc1ccc(O)cc1)C(=O)N[C@@H](Cc1ccc(O)cc1)C(=O)O (some centres not stated)	none (no result: HPGD inh, ALDH1A1 block, Luc counter, LMNA splice mod)
CCN1CCN(C(=O)CCc2nnc(CCCCc3ccccc3)o2)[C@@H](C)C1=O	ALDH1A1 block 8.9µM (no result: HPGD inh)
Cc1ccc(OCCC(=O)OCC(=O)Nc2cc(S(=O)(=O)N(C)C)ccc2C)cc1	ALDH1A1 block 4µM (no result: HPGD inh)
C/C(C/C(C)=C1/SC(=S)NC1=O)=C1\SC(=S)NC1=O	HTT ATP protect inconclusive, ALDH1A1 block inconclusive (no result: HPGD inh, LMNA splice mod)
c1ccc(-c2nnc(CSc3nncs3)o2)cc1	HPGD inh 25µM
CC1(C)CC(=O)C2=C(C1)OC(N)=C(C#N)C2c1ccc(OC(=O)N2CCOCC2)cc1 (configuration not stated)	ALDH1A1 block 3.2µM
CC(C)CCNC(=S)Nc1ccc2nc3n(c(=O)c2c1)CCCCC3	HPGD inh 4.5µM, ALDH1A1 block inconclusive, LMNA splice mod inconclusive
CC(=O)NC(Cc1c[nH]c2ccccc12)C(=O)OCC(=O)Nc1ccc2c(c1)OCO2 (configuration not stated)	ALDH1A1 block 5.01µM
Cc1ccc(C)n1CCN1CCN(CC(=O)Nc2ccc(S(N)(=O)=O)cc2)CC1	HTT aggregate inconclusive, ALDH1A1 block 25.1µM, LMNA splice mod inconclusive
O=C1C(Nc2ccccc2)=C/C(=N/S(=O)(=O)c2cccs2)c2ccccc21	HTT aggregate 6.31µM, ALDH1A1 block inconclusive, Luc counter inconclusive, LMNA splice mod inconclusive
C=CCN1C(=O)C(O)(CC(=O)c2ccccc2)c2ccccc21 (configuration not stated)	ALDH1A1 block 3.5µM
COc1ccc(NC(=O)C/C(C)=N/NC(=O)c2ccncc2)c([N+](=O)[O-])c1	ALDH1A1 block 3.5µM (no result: HPGD inh, LMNA splice mod)
O=C1CC(SCc2nc3ccccc3[nH]2)C(=O)N1c1cccc(Cl)c1 (configuration not stated)	ALDH1A1 block 11µM
O=C(CN1C(=O)S/C(=C/c2cccnc2)C1=O)N1CCOCC1	HTT aggregate inconclusive, ALDH1A1 block inconclusive, LMNA splice mod inconclusive
COc1ccc(C(CNC(=O)c2ccc(S(=O)(=O)N(C)C)cc2)N2CCCCC2)cc1 (configuration not stated)	ALDH1A1 block 10µM (no result: HPGD inh)
CC(C)(C)NC(=O)CSc1nnc(-c2ccncc2)o1	none (no result: HTT ATP protect)
O=C1NN(c2ccccc2)C(=O)/C1=C/c1ccc(-c2ccc(Cl)c(C(=O)O)c2)o1	ALDH1A1 block 13µM, LMNA splice mod inconclusive (no result: HPGD inh)
C=CCSC1=NC(=O)/C(=C/c2cccs2)S1	HPGD inh 32µM, ALDH1A1 block inconclusive, LMNA splice mod inconclusive
Cc1cc(C)n2c(SCC(=O)Nc3ccc(F)cc3F)nnc2n1	ALDH1A1 block inconclusive, LMNA splice mod inconclusive (no result: HPGD inh)
O=C(C1=C[C@@H](c2ccccc2)C[C@@H](OCc2ccc(CO)cc2)O1)N1CCN(Cc2ccc3c(c2)OCO3)CC1	none (no result: HPGD inh, Luc counter, LMNA splice mod)
COC(=O)c1ccc(NC(=O)COC(=O)CSc2nc(C)cc(C)n2)cc1	none
Cc1cnnn1-c1cccc([N+](=O)[O-])c1	none (no result: HPGD inh)
O=C(C1CCCN(Cc2cccnc2)C1)N1CCCCC1 (configuration not stated)	HTT aggregate inconclusive, ALDH1A1 block 5µM (no result: HPGD inh, Luc counter)
O=C(CN1CCN(S(=O)(=O)c2ccc(F)cc2)CC1)c1ccc(O)c(O)c1	ALDH1A1 block inconclusive (no result: HPGD inh, Luc counter, LMNA splice mod)
CC(=O)c1c(C)nc2ccccn12	none
CCc1cccc(Nc2cc(C)nc3nc(C)nn23)c1	HTT aggregate 35µM
COc1ccccc1C(=O)C1CCCN(C(=O)c2cc(C(C)C)no2)C1 (configuration not stated)	LMNA splice mod inconclusive (no result: HPGD inh)
COc1ccc(NC(=O)c2c3c(nc4ccccc24)CCN(Cc2ccccc2)C3)c(OC)c1	ALDH1A1 block inconclusive (no result: HPGD inh)
COc1ccccc1-n1cnnc1SCC(=O)c1c[nH]c2ccccc12	ALDH1A1 block 10µM
N#C/C(=N\Nc1ccc(S(=O)(=O)N2CCc3ccccc32)cc1)C(N)=S	HTT aggregate inconclusive, ALDH1A1 block 6.31µM, LMNA splice mod inconclusive (no result: HPGD inh, HTT ATP protect)
CCn1c(O)c(/C=N/N=C2CCCCC2)c2cc(C3=NNC(=O)CC3)ccc21	none (no result: HPGD inh, ALDH1A1 block, Luc counter, LMNA splice mod)
COC(=O)[C@@H]1CCCN1Cc1nc(Cc2ccc(OC)c(OC)c2)no1	ALDH1A1 block 0.89µM (no result: HPGD inh, LMNA splice mod)
Cc1nc(N2CCN(c3ccccc3)CC2)[nH]c(=O)c1Cc1ccccc1	none
COc1ccc(N2CCN(c3ccc(NC(=O)c4ccc5c(c4)OCO5)cc3C#N)CC2)cc1	none
[O-]/C(=C(\C(=S)Nc1cccc2ccccc12)[n+]1ccccc1)c1ccc(OC(F)F)cc1	ALDH1A1 block 19µM (no result: HPGD inh)
Cc1ccc(NC(=O)c2ccc(Cl)cc2Cl)cc1O	none (no result: HPGD inh, ALDH1A1 block, Luc counter, LMNA splice mod)
CCSc1nnc(NC(=O)c2ccc3ccccc3n2)s1	ALDH1A1 block inconclusive, LMNA splice mod inconclusive
CCOC(=O)C1=C(c2ccccc2)NC(=O)NC1c1cc(Br)c(O)c(OC)c1 (configuration not stated)	ALDH1A1 block 22µM (no result: HPGD inh, HTT ATP protect, LMNA splice mod)
Cn1c(Cc2csc(N)n2)nnc1SCC(=O)NCc1ccccc1	ALDH1A1 block 28µM
Fc1ccc(COc2ccccc2CNCc2ccncc2)cc1	ALDH1A1 block inconclusive, LMNA splice mod inconclusive
C[N+]1(CC2COC(c3ccccc3)(C3CCCCC3)O2)CCCCC1 (configuration not stated)	none (no result: HPGD inh, ALDH1A1 block, Luc counter, LMNA splice mod)
O=C(CSc1nnc(CNc2ccccc2)o1)N1CCc2ccccc21	ALDH1A1 block 16µM
C=CCNC(=O)NC(=O)COC(=O)c1ccccc1Sc1ccc(C(F)(F)F)cc1[N+](=O)[O-]	none
S=c1nc(C2CCCCC2)[nH][nH]1	HPGD inh 14µM, ALDH1A1 block inconclusive
CN(C)S(=O)(=O)c1ccc(Cl)c(NC(=O)COC(=O)CCSc2ccccc2)c1	ALDH1A1 block 25µM
COc1ccc(N(C(C)C(=O)N/N=C/c2ccc(OC(C)C)cc2)S(C)(=O)=O)cc1 (configuration not stated)	ALDH1A1 block 14µM, LMNA splice mod inconclusive
CCCc1cc(O)c2c(C)cc(=O)oc2c1	HTT aggregate inconclusive, ALDH1A1 block 15.8µM
CCc1nc(SCc2ccc(F)cc2)[nH]c(=O)c1C#N	HPGD inh 4.5µM, ALDH1A1 block 32µM, LMNA splice mod inconclusive
COc1ccc(Cl)cc1NC(=S)N(CCCN1CCOCC1)Cc1cn(C)c2ccccc12	HTT aggregate inconclusive, HPGD inh 28µM
CC(C)NC(=O)c1onc(CSc2ccc(F)c(F)c2)c1C(=O)O	ALDH1A1 block 22.4µM
O=C(CSCc1ccco1)Nc1cc(C(F)(F)F)ccc1N1CCOCC1	HPGD inh 28µM, ALDH1A1 block 7.1µM
COc1cc2c3nnc(-c4ccc(F)cc4)c-3cn(Cc3cccc(F)c3)c2cc1OC	HTT aggregate 10µM, LMNA splice mod inconclusive (no result: HPGD inh)
O=C(CSCC(=O)N1CCN(c2ccccc2)CC1)Nc1nc(-c2ccc(Cl)s2)cs1	ALDH1A1 block inconclusive, LMNA splice mod inconclusive
COc1ccc(NC(=O)COc2ccc(C)cc2)c([N+](=O)[O-])c1	none (no result: HPGD inh, LMNA splice mod)
